Measurements reported in ChEMBL document CHEMBL4513216, “Probing the Open Global Health Chemical Diversity Library for Multistage-Active Starting Points for Next-Generation Antimalarials” (ACS Infect Dis, 2020).
Screen size: about 69,000 compounds; about 8,600 (12%) showed an effect of 50% or more. The full list was thinned out, with strong results kept by preference.

Each molecule was assayed on Plasmodium berghei (assay: Screen against P. berghei liver stage (PbLuc), transformed with Luciferase, at 10uM). Settings: tested at 10 uM.
Format: functional, HepG2

Structure (SMILES) | INHIBITION
COCCN1CCOCC2(CCCN(Cc3ccc(C)o3)C2)C1 (centres undefined) | 20.2%
Clc1ccc(OCCN2CCN(CCn3cncn3)CC2)cc1 | 47.4%
Cn1cc(C2CC(=O)NC23CCN(Cc2nccs2)CC3)cn1 (centres undefined) | -0.371%
CCN(C)S(=O)(=O)N[C@H]1CN(c2ccc(F)cn2)C[C@@H]1C(C)C | 64.5%
O=C(COC1CCCC1)N1C[C@@H]2COC[C@]2(COc2cccnc2)C1 | 40.3%
CC(C)CC(=O)Nc1ccc2c(c1)ncn2CC(=O)NCCN(C)C | 32.4%
COc1c(CNC(c2ccccc2F)c2nccn2C)c(C)nn1C (centres undefined) | 2.95%
Cc1ocnc1C(=O)N1CCC2(CC1)c1nc[nH]c1CCN2CC(C)C | 47.4%
CCS(=O)(=O)N1CCC2(CC1)CN(c1cccnc1)C(=O)CO2 | 45.7%
Cc1ncsc1CN1CCOC(C)(C(=O)N2CCOCC2)C1 (centres undefined) | -3.94%
c1ccc(-c2cccc(-c3ccn(CCN4CCCCC4)n3)c2)nc1 | 48.4%
CCc1nnc(CN2CCOC(Cn3cccn3)C2)o1 (centres undefined) | -5.25%
O=C(CN1CCN(CCO)CC1)NCc1ccc(Cl)s1 | 53.8%
CCC[C@H]1CN(Cc2ccc(N(C)C)nc2)C[C@@H]1NC(=O)CO | 42.1%
CNC(C(=O)OC)c1cc(F)ccc1F (centres undefined) | -0.219%
Cc1ccc(S(=O)(=O)c2ncccc2CN2CCCCC2)cc1 | 45.2%
CC[C@H](C)Nc1ncc(-c2ccn(C3CCN(C(C)=O)CC3)n2)cn1 | 24.8%
COCc1cc(N(C)Cc2cc(C(C)(C)C)n[nH]2)ncn1 | -30.5%
Cc1cc(Nc2ccccn2)nc(C2CCCN(CCO)C2)n1 (centres undefined) | 17.4%
O=C(Cc1ccsc1)N1CCCC(c2n[nH]c3ncccc23)C1 (centres undefined) | 67.7%
CN(C)CCOCC1CN(Cc2ccoc2)Cc2nnn(C)c21 (centres undefined) | 18.5%
CS(=O)(=O)CCn1ccc(NC(=O)Cc2cccc(Cl)c2)n1 | 16.5%

Structure (SMILES) | INHIBITION
CC(=O)N1CCN(c2ccnc3c(F)cc(Br)cc23)CC1 | 40.6%
Cc1ccc(C(CNC(=O)Cc2nc3ncccn3n2)N(C)C)cc1 (centres undefined) | 56.8%
CC(=O)N1CCC2(CC1)CC(C(C)C)=NO2 | 25.1%
Cn1cc(CN2CC[C@H]3O[C@H](C(=O)Nc4cnccn4)CC[C@H]32)cn1 | 30.3%
CO[C@@H]1CCN(C(=O)Cc2cccc(F)c2)[C@H]1Cc1cccnc1 | 19.6%
O=C(NCCc1cccs1)[C@]12COC[C@H]1CN(Cc1ccncc1)C2 | 54.8%
Cc1ccc(CN2CCC3(CCCC(=O)N3)CC2)s1 | -24.5%
CCC1=N[C@@]2(CC[C@@H]3CN(Cc4ccccc4F)C[C@@H]32)C(=O)N1CC | 13.5%
COc1cccc(CC(=O)N2CCCC(c3n[nH]c4nccnc34)C2)c1 (centres undefined) | 2.71%
Cc1c[nH]nc1C1CCCN(c2cnccn2)C1 (centres undefined) | 4.73%
CN(Cc1nc2ccccc2s1)C1CCCN(c2cccnn2)C1 (centres undefined) | 24.7%
Cc1nccc([C@@H]2C[C@@H]3CCN(Cc4c(C)noc4C)C[C@H]3O2)n1 | 67.2%
CNC(=O)N1C[C@@H]2C[C@H](C(=O)Nc3ccccc3)[C@H](C1)O2 | 62%
Cc1cnn(CC2CCCCN2CCCS(=O)(=O)N(C)C)c1 (centres undefined) | 13.3%
CN(C)CCOCC1CN(Cc2ccncc2)Cc2nnn(C)c21 (centres undefined) | 3.58%
COCCNC(=O)C1CN(Cc2csc(C)n2)Cc2ccnn2C1 (centres undefined) | 62.5%
Cc1cccn2c(NC(C)(C)C)c(C3CCN(C(=O)C4CC4)CC3)nc12 | -4.49%
Cc1n[nH]c(C)c1C1COCCN1C(=O)Cc1cccc(F)c1 (centres undefined) | 16.8%
CC1COCCN1C(=O)Nc1cnc2c(cnn2C(C)C)c1 (centres undefined) | -27.9%
CN1CCC(c2n[nH]c(=O)n2-c2cccc(Cl)c2)CC1 | 14.1%
CC(Cn1cc(Br)cn1)C(=O)Nc1ccc(C(N)=O)cc1 (centres undefined) | 72.7%
CC(NCc1cc2cc(F)ccc2o1)c1nnc2n1CCCC2 (centres undefined) | 35%

Structure (SMILES) | INHIBITION
O=C(c1cnccn1)N1C[C@@H]2CCN(c3cnccn3)C[C@@H]2C1 | 35.8%
O[C@@H]1CN(Cc2ccc(F)cc2)CC[C@H]1NCc1ccccn1 | 28.55%
CCc1ccc(C(=O)Nc2cccc(CN3CCCC3C(N)=O)c2)cc1 (centres undefined) | -40.7%
O=C(NCc1ccco1)[C@H]1CC[C@@H]2[C@@H](CCN2c2ncccn2)O1 | 7.77%
Cc1n[nH]c(-c2ccc(NC(=O)C(C)N3CCN(C)CC3)cc2)n1 (centres undefined) | -27.4%
COCc1cc(CNC(=O)c2cc(NC(C)=O)ccc2Cl)n[nH]1 | 40.6%
NC(=O)CSc1ccccc1NC(=O)C1CCCC1 | -53.6%
Cc1ccc(CN2CC[C@@H](NS(C)(=O)=O)[C@@H]2Cc2ccncc2)o1 | -7.94%
Cc1cnn(Cc2cccc(OCC(N)=O)c2)c1 | 40.7%
O=S(=O)(C1CC1)N1CCC2(COCc3cnc(NCC4CC4)nc32)C1 (centres undefined) | 57.4%
CNC(=O)c1nc2c(s1)CCN(C(=O)c1cccnc1)CC2 | -10.4%
CNC(=O)c1cccc(CN2CCN(c3ccncc3)CC2)c1 | 35.1%
CS(=O)(=O)NCc1cnc2n1CCN(Cc1ccoc1)CC2 | 33%
O=C(c1cccnc1)N1C[C@H]2CN(Cc3cccc(F)c3)C(=O)[C@H]2C1 | -55.2%
Cc1cnn(CC2CN(Cc3nc(-c4cccnc4)no3)CCO2)c1 (centres undefined) | -4.94%
N#Cc1cccnc1OC1CCN(S(=O)(=O)c2c(F)cccc2F)CC1 | 54.6%
CC(C)(C)NC(=O)CNc1ncc(Br)cn1 | 28.8%
Cc1cccnc1CC(C)Nc1ncc(C)c(N(C)C)n1 (centres undefined) | 27.9%
O=C(CC1CC1)NCc1cn2c(n1)CN(CC1CC1)CC2 | 9.67%
Cc1cnn(C2CN(Cc3noc(-c4ccccc4)n3)C2)c1 | 8.77%
CN(Cc1ccco1)C(=O)C1CSCN1C(=O)C1CCC1 (centres undefined) | -16%
Cc1cnn(CCNCC(O)COc2ccc3ccccc3c2)c1 (centres undefined) | 17.4%

Structure (SMILES) | INHIBITION
CCO[C@H]1CN(C)C[C@@H]1NC(=O)c1cc(C)nc2c(C)c(C)ccc12 | 35%
CS(=O)(=O)CCCN(CCc1cccc(F)c1)C1CC1 | -22.3%
CCN(Cc1ccncc1)C(=O)C(C)n1ccnc1C(C)C (centres undefined) | 10.3%
CS(=O)(=O)N1CCCCC12CCN(C(=O)c1ccccc1)C2 (centres undefined) | 61.8%
COCC1CC2(CCN(C(=O)c3occc3C)CC2)CN1C(C)C (centres undefined) | 18.4%
Cc1ccccc1CCNC(=O)C1CC(=O)N(CC(F)(F)F)C1 (centres undefined) | 55.5%
c1ccc(CNc2ncc(CN3CCCN4CCC[C@H]4C3)cn2)cc1 | 30.3%
CCOC(=O)N1CCN(C(=O)C(CC)n2cccn2)CC1 (centres undefined) | 31.2%
COc1nn(C)c2c1CCCN(C(=O)c1cccc3cccnc13)C2 | 14%
CCc1nnc2n1CCN(c1nc(C)cc(N(C)C)n1)C2 | 71.5%
Cc1nc(CN(C)Cc2nc(-c3ccccc3)no2)co1 | 14.3%
c1ccc(NCc2ccsc2)c(Cn2cncn2)c1 | 3.41%
COC[C@@H]1CCC[C@@]12CN(C(=O)C1CCOCC1)CCO2 | 33.1%
Cc1nn(C)c2cnn(CC(=O)NCc3cccs3)c12 | 8.49%
CCC(=O)NCC(=O)NCC1(O)CCC(C(C)(C)C)CC1 (centres undefined) | 38.3%
c1csc(CN2CC(c3nc(-c4cnccn4)no3)C2)c1 | -12.6%
CC(O)(CNC(=O)c1c(F)cccc1Cl)c1ccco1 (centres undefined) | 55.6%
COCCN1CCCn2cnc(CN(C)C(C)C)c2C1 | 21.7%
Cn1ccc(C2CCCCN2C(=O)c2cccc(Cn3cccn3)c2)n1 (centres undefined) | 15%
CCCN1CCN(C(=O)c2cnccn2)[C@H]2CS(=O)(=O)C[C@H]21 | 51.8%
O=C(c1ccoc1)N1CCO[C@]2(CCC[C@@H]2COCc2ccncc2)C1 | -6.23%
Cn1ncc(C(=O)O)c1C(=O)Nc1nc2ccc(Br)cc2s1 | 6.27%

Structure (SMILES) | INHIBITION
O=C1N(CC2CC2)C(c2cncs2)NC12CCCC2 (centres undefined) | 49%
CCn1nc2c(cc1=O)CN(c1nc3ccccc3s1)CC2 | 37.7%
Cn1cc(CN(Cc2ccccc2)Cc2ccccn2)cn1 | 1.62%
N#CCCN(CC(=O)Nc1ccc(Br)cc1Cl)Cc1cccnc1 | 64.3%
O=c1cc(N2CCCCC2)cnn1C[C@H](O)CO | 2.7%
Cc1noc(CCNC(=O)NCc2ccc(OC3CCCC3)cc2)n1 | -33.4%
COc1nccnc1N1CCC(C(=O)O)(n2ccc(C(C)(C)C)n2)CC1 | 53.8%
CCN(C)C(=O)c1cnc(-c2noc3cc(N4CCCCC4)ccc23)s1 | 76.3%
CC1CCN(c2nc3cn(-c4ccccc4)c(=O)c-3c[nH]2)CC1 | -21.5%
OC(CNCCn1cccn1)c1cccc(F)c1 (centres undefined) | -15.5%
CCC1CCCCN1C(=O)CCn1cnc2sccc2c1=O (centres undefined) | 25.4%
O=C(NCCCN1CCOCC1)c1ccc(-c2ccccc2)[nH]c1=O | 41.4%
COCCn1/c(=N\C(=O)CN(C)S(C)(=O)=O)sc2cc(OC)ccc21 | 2.29%
Cc1cnn(C2CCCN(C(=O)c3cc(C4CC4)on3)C2)c1 (centres undefined) | 59%
Cc1cc(CN2CCN(c3ccc4nncn4n3)C(C)C2)no1 (centres undefined) | 59%
Cc1nc2c(c(NCCc3nc4c(s3)CCCC4)n1)CCNCC2 | 25.8%
CCOCC(=O)NCC1CCN(Cc2ccsc2)CC1 | 60%
Cc1nc(CN(Cc2ccc3c(c2)OCCO3)C2CCCC2)no1 | -31.8%
COc1cccc(CN(Cc2ncc[nH]2)Cc2ccco2)c1 | 28.3%
Cc1cc(C(F)(F)F)cc(=O)n1Cc1nc(C(C)C)no1 | 23%
COc1ccc(C(=O)N2C[C@@H](NC(=O)N(C)C)[C@H](C(C)C)C2)c(OC)n1 | 54.6%
